# Compound activity as filed in PubChem BioAssay.
# PNC assembly inh: perinucleolar compartment assembly inhibition; PC3M PTB-GFP, PNC prevalence imaging, 16 h; hits give low values; activity change (PNC), negative = inhibition, % at 10 µM; hit rate 3.1% among 140,000; AID 2417;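 active = readout at or below -70, meaning at least 70% loss of cells showing the perinucleolar compartment, a nuclear body marking cancer cells; inconclusive = readout between -30 and a set limit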;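 also: plate controls were DMSO wells for no effect and camptothecin positive control wells for full effect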
#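 Compounds are pinned in duplicate onto adhered PC3M cells stably expressing GFP-tagged PTB and incubated 16 h at 37 C. Cells are then fixed, nuclei stained with Hoechst, and PNC-positive cells counted.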
# HPGD inh: HPGD (human) dehydrogenase inhibition; P15428; hit rate 4.3% among 150,000; purified HPGD, NADH fluorescence kinetic, PGE2 substrate; Potency, µM, inactives show top-dose activity change, negative = inhibition, usual class: inhibitors; also: potency is read from the fitted curve at half-maximal effect
# Target sequence (P15428 whole entry, looked up): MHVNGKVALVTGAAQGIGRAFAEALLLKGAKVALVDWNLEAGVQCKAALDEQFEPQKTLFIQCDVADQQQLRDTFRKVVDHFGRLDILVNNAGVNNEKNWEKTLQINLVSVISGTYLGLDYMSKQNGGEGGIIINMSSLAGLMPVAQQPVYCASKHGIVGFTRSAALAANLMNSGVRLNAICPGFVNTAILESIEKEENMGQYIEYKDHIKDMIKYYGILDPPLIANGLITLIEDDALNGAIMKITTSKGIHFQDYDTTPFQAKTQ
#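 20 nM HPGD preincubated 15 min at room temperature with compound in 50 mM Tris-HCl pH 8, 0.01% Tween 20. Started with 1 mM NAD+ and 30 uM prostaglandin E2; NADH fluorescence (360/450 nm) read 5 times over 30-s intervals, last minus first.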
# ALDH1A1 block: inhibitors of human aldehyde dehydrogenase 1A1; Purified ALDH1A1, NADH fluorescence, propionaldehyde substrate; Potency, µM (titrated, usually from 75.3 µM), for the others: at the top dose activity, negative = inhibition, hits mostly inhibitors; hit rate 7.3% among 220,000;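 also: potency is read from the fitted curve at half-maximal effect; plate controls were no enzyme wells and a reference inhibitor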
# KinaseGlo FLuc: Kinase-Glo luciferase inhibition (counter-screen); Potency, µM (series often up to 38.3 µM), inactives show at the highest dose activity change, negative = inhibition, actives largely listed as inhibitors; hit rate 0.28% among 200,000; AID 1379; Kinase-Glo luciferase, ATP luminescence, 8 min; Q27757; active = well fitted inhibition curve with a large enough effect; inconclusive = small, poorly fitted or top-dose-only effect; also: potency is read from the fitted curve at half-maximal effect; nearly all actives have a fitted effect of over 60% in size
#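 Recombinant Kinase-Glo luciferase, 10 uM ATP (linear range), luciferin; imidazole pH 7.2 / KCl / MgCl2 / Tween / BSA buffer; 8 min RT; luminescence.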
# Lamin A splicing: changes lamin A minigene splicing in HeLa cells; HeLa LMNA splicing GFP/RFP minigene ratio, 48 h; Potency, µM (series often up to 46.1 µM), inactives show at the top dose ratio change, negative = inhibition, most hits filed as inhibitors; hit rate 0.01% among 200,000; AID 1487; active = well fitted inhibition curve with a large enough effect in the signal ratio, with a control signal flat, not every such curve was filed as active; inconclusive = small, poorly fitted or top-dose-only effect, or effect the other way, or a change in a side signal; the % refers to the signal ratio; also: potency is read from the fitted curve at half-maximal effect
#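 S3 HeLa stable clones carrying a lamin A-EGFP splicing minigene plus DsRed2 were seeded at 600 cells/well in Opti-MEM with 2% FBS, pin-dosed and incubated 48 h at 37°C. Acumen cytometry (488 nm) gave the GFP/RFP total-intensity ratio.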
# Numbers without * were called inactive; ? = inconclusive; nt = not tested or not shown; ! = a repeat was not active; [ ] = another dose, or the depositor's remark. In the library only some 10% were active in any assay of this set; here they are far more common. Unless noted, calls follow the shape of the dose curve; as a rule, active = well fitted inhibition curve with a large enough effect (not every such curve was filed as active); inconclusive = small, poorly fitted or top-dose-only effect, or another doubt; inactive = no such curve, though single readings can be large or run the other way. Unless noted, % is scaled to controls: 0 for no effect and ±100 for the full control effect.
SMILES,PNC assembly inh,HPGD inh,ALDH1A1 block,KinaseGlo FLuc,Lamin A splicing
C/C(Cl)=C/CC1(CN2CCCC2=O)C(=O)NC(=O)NC1=O,-122*,nt,-6%,nt,2%
N#CS.N=C=S.N=C=S.[Cu].[NH2-].[NH2-].[NH2-].[NH2-].c1ccc2ncccc2c1,nt,-3%,3.5µM*,-2%[7.66 µM],nt
Clc1ccc2c(c1)C(c1ccccc1Cl)=NCc1nnc(N3CCN(CCOc4ccccc4)CC3)n1-2,22,-3%,10µM*,-4%,?
C[C@]12C=CC(=O)C=C1CC[C@@H]1[C@@H]2CC[C@@]2(C)[C@H]1CC[C@]2(C)O,nt,2%,-8%,-1%[39.9 µM],?
N#CC(C#N)=Cc1ccc(N2CCCC2)cc1,nt,nt,10µM*,12%,nt
O=C1CN=C(c2ccccc2)c2cc(Br)ccc2N1Cc1cc(=O)n2ccccc2n1,-88*,-14%,?,-1%,-7%
N#CC(C#N)=Cc1ccc(O)c(O)c1,nt,32µM*,11µM*,-6%,?
CCC(=NCCO)c1c(O)n(C2CCCCC2)c(=O)[nH]c1=O,14,-3%,6%,0%,0%
CCN(CC)C(=O)c1ccc(NC(=O)COc2ccc([N+](=O)[O-])cc2Cl)cc1,-28,0.5µM*,-14%,2%,?
CC1(C)CN=C(Nc2ccc(F)c(F)c2)S1,6,25µM*,-4%,-2%,-2%
C[C@H]1CN(C2CCC(C#N)(c3ccc(F)cc3)CC2)CC[C@@]1(C(=O)O)c1ccccc1 (stereo partly drawn),nt,2%,-8%[20.9 µM],0%[17.1 µM],?
CC1(C)CSC(Nc2ccc(F)c(Cl)c2)=N1,6,-14%,20%,-4%,?
CC(=O)Nc1ccc(N=Cc2c(O)n(Cc3ccco3)c(=O)[nH]c2=O)cc1,nt,nt,9.5µM*,nt,?
CC(C)(C)c1cc(C=C(C#N)C#N)cc(C(C)(C)C)c1O,nt,?,8.9µM*!,-4%,?
CCCCCC[C@H]1C(=O)O[C@H](C)[C@H](NC(=O)c2cccc(NC=O)c2O)C(=O)O[C@@H](C)[C@H]1OC(=O)CC(C)C,nt,?,-14%[20.9 µM],2%[17.1 µM],?
CCc1ccc(CCN2CCCCC2)nc1,nt,-6%,-4%[13.5 µM],-2%[7.66 µM],nt
O=C(O)CCn1cc(C=C2C(=O)NC(=O)NC2=O)c(-c2ccc(Br)cc2)n1,-8,28µM*,-4%,-1%,?
Cc1ccc(C(=O)NC(=S)NNS(=O)(=O)c2ccc(C)cc2)cc1,?,16µM*,-11%,1%,8%
COc1ccc(N=Nc2c(O)[nH]c(=S)[nH]c2=O)cc1,nt,nt,-3%,?,-6%[9.22 µM]
CCOC(=O)c1cc(C)sc1/N=C/C1C(=O)NC(=S)NC1=O,nt,nt,7.1µM*,2%,-16%[46 µM]
ClC=CCl,nt,-12%,-3%,nt,nt
N[C@@H](CP(=O)(O)O)C(=O)O,nt,-2%,8%[13.5 µM],-1%[7.66 µM],nt
COc1ccc(N2C(=O)CC(N3CC=C(c4ccccc4)CC3)C2=O)cc1 (stereo not drawn),?,?,10µM*,2%,-1%
COC(=O)[C@@H]1[C@@H]2C[C@H]3c4[nH]c5cc(OC)ccc5c4CCN3C[C@@H]2C[C@H](OC(=O)/C=C\c2cc(OC)c(OC)c(OC)c2)[C@H]1OC,nt,?,?,1%[17.1 µM],?
Cc1ccc(C(=O)n2c(N)nc3ccccc32)cc1,nt,nt,7%,11µM*,nt
SMILES,PNC assembly inh,HPGD inh,ALDH1A1 block,KinaseGlo FLuc,Lamin A splicing
NS(=O)(=O)c1ccc(-c2ccc([As](=O)(O)O)cc2)cc1,nt,-11%,4%[13.5 µM],-3%[7.66 µM],nt
Cc1cc(SCc2sc(-c3ccc(C(F)(F)F)c(F)c3)nc2C)ccc1OCC(=O)O,nt,10µM*,?,-4%,nt
CN(C)NC(=O)CCC(=O)O,nt,-5%,1%,nt,nt
CC1=CC(=O)NP(=O)(Oc2ccc3ccccc3c2)N1 (stereo not drawn),51,35µM*,?,2%,14%
CCOc1ccccc1N=C1SCCCN1C,4,-9%,5%,-4%,22%
Cc1nnc2n1-c1ccc(Cl)cc1C(c1ccccc1)=NC2,nt,16µM*,7%,3%[39.9 µM],?
Cc1cccc(N2C(=O)NC(=O)/C(=C\c3cc(C)n(-c4sc5c(c4C#N)CCCC5)c3C)C2=O)c1C,17,4µM*,0.25µM*,-2%,-4%
CN1CCN(c2ncc3ncc(=O)n(C)c3n2)CC1,nt,nt,?,nt,-1%
CC[C@@H]1[C@@H]2Cc3ccc(O)cc3[C@@]1(CC)CCN2C,nt,-2%,6%[13.5 µM],-3%[7.66 µM],nt
O=C1CN=C(c2ccccc2)c2cc([N+](=O)[O-])ccc2N1,nt,25µM*,1%,1%[39.9 µM],?
CCC(C)n1c(O)c(/C=N/Nc2ccccc2)c(=O)[nH]c1=S (stereo not drawn),-24,-23%,3.5µM*,-2%,?
CCCCCCCCCCCC[N+](C)(C)CCOc1ccccc1,nt,-6%,14µM*,nt,?
C=CCc1cc(C=C2C(=O)N(C)C(=O)N(C)C2=O)cc(OCC)c1OCc1ccccc1,-114*,14µM*,25µM*,-6%,0%
CCN1CCN(S(=O)(=O)c2ccc(Cl)nc2)CC1,65,-2%,25µM*,-2%,4%
c1ccc(C[N+]23CN4CN(CN(C4)C2)C3)cc1,nt,-4%,-3%[13.5 µM],0%[7.66 µM],nt
O=C1NC(=O)C(=Cc2ccsc2)C(=O)N1,nt,nt,-3%,-3%,nt
CC[C@@]1(O)C(=O)OCc2c1cc1n(c2=O)-c2cc3ccccc3nc2C1,nt,?,?,1%[39.9 µM],nt
O=C1NC(=O)N(Cc2ccccc2)C(=O)/C1=C\N1CCCc2ccccc21,?,?,-2%,-3%,-6%
CCOC(=O)c1c(-n2c(C)cc(C=C3C(=O)NC(=O)NC3=O)c2C)sc2c1CCCC2,36,-17%,-2%,-1%,?
O=C1NC(=O)C(=CN2CCc3ccccc32)C(=O)N1,104,-20%,11µM*,-1%,-22%
O=C(CN1CCCCC1)c1ccccc1Cl,45,-18%,13µM*,1%,-3%
Nc1ccccc1C(=O)OCC(=O)N1CCc2ccccc21,-24,?,?,-9%,-2%
O=C(NC1(C(F)(F)F)Oc2ccccc2O1)N1CCC2(CC1)OCCO2,-119*,?,?,3%,?
C=C1CC2C(CC[C@]3(C)C(=O)CCC23)[C@]2(C)C=CC(=O)C=C12 (stereo partly drawn),nt,-9%,28µM*,-1%,?
O=C1NC(=O)C(C(CC(=O)c2ccccc2)c2ccccc2)C(=O)N1 (stereo not drawn),nt,nt,0.1µM*,-2%,19%[46 µM]
CCN(CC)C(=O)N[C@H]1C=C2c3cccc4[nH]cc(c34)C[C@@H]2N(C)C1,nt,?,?,-4%[17.1 µM],?
O=S(=O)(Nc1nccs1)c1ccc([As](=O)(O)O)cc1,nt,-9%,-2%[13.5 µM],-1%[7.66 µM],nt
COc1ccc(C[C@@H]2NC[C@H](O)[C@@H]2OC(C)=O)cc1,nt,-10%,-12%[20.9 µM],3%[17.1 µM],?
CC1CC(O)[C@]2(O)[C@]13CC(=O)OC[C@@]2(C)[C@@](C)(O)C(=O)C3 (stereo partly drawn),nt,-4%,-2%,1%,-6%
